The nature of experiment [1]: ATG_PBREM_CIS: Attagene CIS-FACTORIAL HepG2 Assay for human Phenobarbital-responsive Enhancer Module (PBREM) (AID 2282955). Conditions: HepG2 PBREM cis-reporter, Attagene multiplexed transcription; actives raise or lower the signal. A digest of the protocol:
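HepG2 cells transiently transfected with multiple cis-regulated reporter units measure endogenous transcription factor activity; 24 h compound exposure. Reporter mRNA quantified by RT-PCR, fluorescent labelling, HpaI digestion and capillary electrophoresis; bidirectional fit versus DMSO.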

The target of experiment [2] is Paired box protein Pax-6 (Homo sapiens) (UniProt P26367). Kind of experiment: ATG_Pax6_CIS: Attagene CIS-FACTORIAL HepG2 Assay for human Paired Box 6 (PAX6) (AID 2282956). Conditions: HepG2 CIS-FACTORIAL PAX6 reporter transcription, RNA readout; actives raise or lower the signal. A digest of the protocol: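 Multiplexed cis-reporter HepG2 system; 24 h treatment; reporter mRNA read by RT-PCR/CE fluorescence; bidirectional fit vs DMSO.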
Chain of Paired box protein Pax-6 (Homo sapiens) (P26367 whole entry, looked up): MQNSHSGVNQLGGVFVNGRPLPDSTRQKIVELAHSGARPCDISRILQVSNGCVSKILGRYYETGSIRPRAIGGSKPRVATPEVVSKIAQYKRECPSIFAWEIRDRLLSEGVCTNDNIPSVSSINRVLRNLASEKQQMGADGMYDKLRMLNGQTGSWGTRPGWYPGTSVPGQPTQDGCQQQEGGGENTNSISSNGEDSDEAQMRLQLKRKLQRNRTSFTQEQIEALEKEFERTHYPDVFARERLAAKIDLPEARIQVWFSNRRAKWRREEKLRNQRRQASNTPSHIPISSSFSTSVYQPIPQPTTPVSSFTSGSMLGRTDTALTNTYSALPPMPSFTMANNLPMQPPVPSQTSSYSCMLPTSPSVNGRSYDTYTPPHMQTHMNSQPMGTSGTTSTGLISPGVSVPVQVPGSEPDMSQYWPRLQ

Experiment [3] is described as follows: ATG_PXRE_CIS: Attagene CIS-FACTORIAL HepG2 Assay for human Pregnane X Receptor Element (PXRE) (AID 2282957). Conditions: HepG2 Attagene CIS-FACTORIAL PXRE reporter, mRNA; actives raise or lower the signal. The method in brief: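 HepG2 cells transiently transfected with cis-element-driven multiplexed reporter units; after 24 h chemical exposure, reporter mRNA measured by RT-PCR, 6-FAM labelling, HpaI digestion and capillary electrophoresis. Bidirectional fitting relative to DMSO.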

Experiment [4] can be described thus: ATG_RORE_CIS: Attagene CIS-FACTORIAL HepG2 Assay for human RAR-related Orphan Receptor Element (RORE) (AID 2282959). Conditions: HepG2 Attagene cis-factorial RORE reporter, mRNA; actives raise or lower the signal. A digest of the protocol: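 HepG2 cells carrying transiently transfected cis-regulated reporter units; RORE-driven reporter mRNA quantified 24 h post-dosing by RT-PCR, 6-FAM primer extension, HpaI digestion and capillary electrophoresis. Bidirectional fit versus DMSO.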

Experiment [5] can be described thus: ATG_Sox_CIS: Attagene CIS-FACTORIAL HepG2 Assay for human SRY-box transcription factor (SOX) (AID 2282960). Conditions: HepG2 Attagene cis-factorial SOX reporter, mRNA; actives raise or lower the signal. The method in brief:
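HepG2 cells transiently transfected with multiple cis-regulated reporter units, then dosed for 24 h. Reporter mRNA quantified by RT-PCR, fluorescent labelling, HpaI digestion and capillary electrophoresis; bidirectional fit versus DMSO.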

Experiment [6] has as its target Transcription factor Sp1 (Homo sapiens) (UniProt P08047). In words: ATG_Sp1_CIS: Attagene CIS-FACTORIAL HepG2 Assay for human Specificity Protein 1 (Sp1) (AID 2282961). The settings on record: HepG2 Sp1 cis-reporter transcription, actives raise or lower the signal. The method in brief:
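HepG2 cells transiently transfected with multiplexed cis-regulated reporter constructs, chemical exposure 24 h. Reporter mRNA quantified by RT-PCR with capillary electrophoresis; bidirectional fit relative to DMSO.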

Experiment [7] can be described thus: ATG_SREBP_CIS: Attagene CIS-FACTORIAL HepG2 Assay for human Sterol Regulatory Element Binding (SREBP) (AID 2282962). The settings on record: HepG2 Attagene cis-factorial SREBP reporter, mRNA; actives raise or lower the signal. A digest of the protocol: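 mRNA induction of transfected cis-promoter reporters in HepG2 cells, 24 h post-dose. Detection: RT-PCR with 6-FAM-labelled products, HpaI digest, capillary electrophoresis. DMSO served as negative control and baseline.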

The target of experiment [8] is Signal transducer and activator of transcription 3 (Homo sapiens) (UniProt P40763). In words: ATG_STAT3_CIS: Attagene CIS-FACTORIAL HepG2 Assay for human Signal Transducer and Activator of Transcription 3 (STAT3) (AID 2282963). The settings on record: HepG2, Attagene cis-factorial STAT3 reporter transcription; actives raise or lower the signal. The method in brief: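 HepG2 cells transiently transfected with multiple cis-element-driven reporter units report endogenous transcription factor activity. After 24 h compound exposure, reporter mRNA is measured by RT-PCR, 6-FAM labelling, HpaI digestion and capillary electrophoresis. Fitted bidirectionally versus DMSO.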
Chain of Signal transducer and activator of transcription 3 (Homo sapiens) (P40763 whole entry, looked up): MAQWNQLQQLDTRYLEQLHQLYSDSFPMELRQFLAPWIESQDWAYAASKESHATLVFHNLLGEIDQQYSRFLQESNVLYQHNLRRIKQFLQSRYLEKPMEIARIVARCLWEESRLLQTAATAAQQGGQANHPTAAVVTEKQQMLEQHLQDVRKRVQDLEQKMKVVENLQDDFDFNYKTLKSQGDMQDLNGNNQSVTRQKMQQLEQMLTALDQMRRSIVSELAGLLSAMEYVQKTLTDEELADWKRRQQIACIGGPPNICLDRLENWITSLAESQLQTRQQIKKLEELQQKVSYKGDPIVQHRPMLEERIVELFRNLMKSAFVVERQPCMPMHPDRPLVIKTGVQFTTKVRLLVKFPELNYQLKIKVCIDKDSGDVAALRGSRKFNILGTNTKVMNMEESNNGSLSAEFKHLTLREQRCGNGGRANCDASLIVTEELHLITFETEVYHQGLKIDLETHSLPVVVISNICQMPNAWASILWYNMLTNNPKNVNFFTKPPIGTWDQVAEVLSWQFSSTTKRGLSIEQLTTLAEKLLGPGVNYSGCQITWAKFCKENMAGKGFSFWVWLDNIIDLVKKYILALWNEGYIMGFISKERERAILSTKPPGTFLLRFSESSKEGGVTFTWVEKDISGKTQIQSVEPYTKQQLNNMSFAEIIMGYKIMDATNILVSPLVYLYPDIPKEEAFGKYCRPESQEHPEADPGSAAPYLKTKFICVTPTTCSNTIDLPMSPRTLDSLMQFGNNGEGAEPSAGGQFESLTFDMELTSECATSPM

Experiment [9] in a line: ATG_TA_CIS: Attagene CIS-FACTORIAL HepG2 Assay for human TA Basal Promoter (AID 2282964). Conditions: HepG2 Attagene CIS-factorial TA basal promoter reporter; actives raise or lower the signal. The method in brief:
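Fluorescence from labelled RT-PCR reporter fragments, separated by capillary electrophoresis, gives the signal. Cells: HepG2 transiently carrying multiple reporter units, 24 h chemical dosing. Gain or loss relative to DMSO.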

A short description of experiment [10]: ATG_TCF_b_cat_CIS: Attagene CIS-FACTORIAL HepG2 Assay for human T-Cell-Factor with beta-catenin (TCF/b-cat) (AID 2282965). The settings on record: HepG2 TCF/beta-catenin cis-reporter transcription, actives raise or lower the signal. A digest of the protocol: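 HepG2, transient MRTU transfection, cis-element-driven reporters (endogenous TFs). 24 h compound exposure. Readout: reporter mRNA by RT-PCR + 6-FAM primer extension, HpaI digest, capillary electrophoresis. Gain/loss fit vs DMSO baseline.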

Experiment [11] in a line: ATG_TAL_CIS: Attagene CIS-FACTORIAL HepG2 Assay for human TAL Basal Promoter (AID 2282966).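 Further: background control endpoint measuring basal TAL promoter reporter mRNA not a specific factor.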 Conditions: HepG2 Attagene cis-factorial TAL promoter reporter; actives raise or lower the signal. The method in brief: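 HepG2 cells transiently transfected with multiplexed cis-promoter reporter units, dosed 24 h. Reporter mRNA quantified by RT-PCR, 6-FAM labelling, HpaI digestion and capillary electrophoresis; TAL basal promoter serves as background control, fitted bidirectionally versus DMSO.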

A short description of experiment [12]: ATG_TGFb_CIS: Attagene CIS-FACTORIAL HepG2 Assay for human Transforming Growth Factor (TGF) (AID 2282967). Conditions: HepG2 Attagene CIS TGFb reporter, mRNA transcription; actives raise or lower the signal. The method in brief: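 Bidirectional fitting relative to DMSO gave the endpoint. Underlying data: reporter mRNA from HepG2 cells carrying transiently transfected cis-regulated reporter constructs, harvested 24 h after dosing and analyzed by RT-PCR and capillary electrophoresis.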

Experiment [13] concerns the target Estrogen receptor (Homo sapiens) (UniProt P03372). Kind of experiment: ATG_ERa_TRANS: Attagene TRANS-FACTORIAL HepG2 Assay for human Estrogen Receptor alpha (ERa) (AID 2282970; active means hit-call score of the fitted dose curve at least 0.9, where 1 is the maximum). Conditions: HepG2 Attagene TRANS ERa GAL4 reporter, mRNA. The method in brief:
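HepG2 cells transiently transfected with multiplexed GAL4-UAS reporter units read out chimeric NR-Gal4 activity. After 24 h compound exposure, reporter mRNA was quantified by RT-PCR, 6-FAM labeling, HpaI digestion and capillary electrophoresis, relative to DMSO.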

Experiment [14] deals with X-box-binding protein 1 (Homo sapiens) (UniProt P17861). Kind of experiment: ATG_Xbp1_CIS: Attagene CIS-FACTORIAL HepG2 Assay for human X-box Binding Protein 1 (XBP1) (AID 2282972). Conditions: HepG2 XBP1 cis-element reporter, Attagene multiplex; actives raise or lower the signal. The method in brief:
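Fluorescence-labelled cDNA fragments from reporter transcripts, separated by capillary electrophoresis, give the signal. Source: HepG2 cells transfected with promoter-driven reporter units, harvested 24 h post-dose. DMSO served as reference for bidirectional curve fitting.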

A short description of experiment [15]: ATG_M_19_TRANS: Attagene TRANS-FACTORIAL HepG2 Assay for M19 Transcription Factor (Internal Marker) (AID 2282974; active means hit-call score of the fitted dose curve at least 0.9, where 1 is the maximum). Conditions: HepG2 Attagene TRANS-FACTORIAL M19 internal marker reporter. A digest of the protocol: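 HepG2 transiently transfected with GAL4-UAS multiplex reporter constructs, exposed 24 h; reporter RNA quantified by RT-PCR, 6-FAM labeling, HpaI digestion and capillary electrophoresis; internal background marker fitted upward versus DMSO.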

The nature of experiment [16]: ATG_VDRE_CIS: Attagene CIS-FACTORIAL HepG2 Assay for human Vitamin D Receptor Element (VDRE) (AID 2282968). Conditions: HepG2 VDRE cis-reporter transcription, actives raise or lower the signal. The method in brief:
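Transiently transfected HepG2 cells carrying cis-regulated reporter transcription units were exposed for 24 h. Reporter mRNA was measured by RT-PCR with fluorescent labelling and capillary electrophoresis, and fitted in both directions against DMSO.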

The nature of experiment [17]: ATG_PPRE_CIS: Attagene CIS-FACTORIAL HepG2 Assay for human Peroxisome Proliferator-activated Response Element (PPRE) (AID 2282958). The settings on record: HepG2 PPRE cis-element reporter, Attagene transcription factor profiling; actives raise or lower the signal. A digest of the protocol: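 HepG2 cells are transiently transfected with multiplexed cis-promoter reporter units to report endogenous PPAR activity. After 24 h dosing, reporter mRNA is read by RT-PCR and capillary electrophoresis. Fitting is bidirectional against DMSO.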

Results filed as inconclusive are left out. Activity calls are given as the source filed them. How the source made its calls, unless noted: active means hit-call score of the fitted dose curve at least 0.9, where 1 is the maximum; inactive means score below 0.9.

Chain of X-box-binding protein 1 (Homo sapiens) (P17861 whole entry, looked up, the tested form may be a part): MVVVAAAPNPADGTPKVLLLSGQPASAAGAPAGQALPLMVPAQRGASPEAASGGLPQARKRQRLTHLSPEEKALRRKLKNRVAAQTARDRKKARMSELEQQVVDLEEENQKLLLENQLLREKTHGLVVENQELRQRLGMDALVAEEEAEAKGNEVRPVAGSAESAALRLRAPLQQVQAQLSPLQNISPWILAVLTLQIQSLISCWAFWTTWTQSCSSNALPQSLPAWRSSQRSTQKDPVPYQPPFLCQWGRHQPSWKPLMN
Chain of Transcription factor Sp1 (Homo sapiens) (P08047 whole entry, looked up): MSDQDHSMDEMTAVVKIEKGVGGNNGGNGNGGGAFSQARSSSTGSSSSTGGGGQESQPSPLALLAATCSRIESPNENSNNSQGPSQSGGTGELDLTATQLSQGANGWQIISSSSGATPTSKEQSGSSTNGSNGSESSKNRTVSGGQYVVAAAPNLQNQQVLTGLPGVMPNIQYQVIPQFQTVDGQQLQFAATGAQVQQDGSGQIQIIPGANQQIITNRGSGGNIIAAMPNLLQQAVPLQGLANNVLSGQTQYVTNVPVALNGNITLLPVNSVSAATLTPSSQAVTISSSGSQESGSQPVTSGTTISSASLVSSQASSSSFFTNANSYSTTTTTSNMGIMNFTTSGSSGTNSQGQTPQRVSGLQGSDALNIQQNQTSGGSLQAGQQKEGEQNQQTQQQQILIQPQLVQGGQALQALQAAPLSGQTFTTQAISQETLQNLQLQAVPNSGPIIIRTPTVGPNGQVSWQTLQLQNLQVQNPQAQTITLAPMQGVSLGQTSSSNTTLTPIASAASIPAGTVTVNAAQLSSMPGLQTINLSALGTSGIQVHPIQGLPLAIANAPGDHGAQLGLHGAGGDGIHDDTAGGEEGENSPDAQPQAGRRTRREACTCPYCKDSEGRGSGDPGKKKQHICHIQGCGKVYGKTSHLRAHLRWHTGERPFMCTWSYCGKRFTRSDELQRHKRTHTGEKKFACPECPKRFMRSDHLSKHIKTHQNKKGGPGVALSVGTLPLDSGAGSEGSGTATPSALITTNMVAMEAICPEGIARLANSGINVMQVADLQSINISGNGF
Chain of Estrogen receptor (Homo sapiens) (P03372 whole entry, looked up, the tested form may be a part): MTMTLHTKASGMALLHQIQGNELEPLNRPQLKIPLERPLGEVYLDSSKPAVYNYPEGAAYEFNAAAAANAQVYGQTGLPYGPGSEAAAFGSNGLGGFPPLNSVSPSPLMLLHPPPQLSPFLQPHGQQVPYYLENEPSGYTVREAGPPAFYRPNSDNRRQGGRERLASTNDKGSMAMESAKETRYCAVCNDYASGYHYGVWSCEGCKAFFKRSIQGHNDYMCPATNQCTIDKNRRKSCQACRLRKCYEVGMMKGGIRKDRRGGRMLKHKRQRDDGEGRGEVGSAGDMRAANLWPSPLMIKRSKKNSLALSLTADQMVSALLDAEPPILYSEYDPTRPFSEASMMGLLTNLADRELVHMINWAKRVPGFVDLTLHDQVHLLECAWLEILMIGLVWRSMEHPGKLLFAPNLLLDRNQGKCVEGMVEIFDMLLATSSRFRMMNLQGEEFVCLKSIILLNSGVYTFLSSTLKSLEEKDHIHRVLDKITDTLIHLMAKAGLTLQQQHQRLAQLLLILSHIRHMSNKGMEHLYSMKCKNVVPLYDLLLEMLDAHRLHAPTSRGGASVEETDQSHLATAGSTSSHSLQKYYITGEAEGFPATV

With `CCCN(CC)CC1COC2(CCC(C(C)(C)C)CC2)O1` (configuration not stated), the AC50 was 16.1 µM (active) in [1]; 21.9 µM (active) in experiment [2]; 13.5 µM (active) in experiment [3]; 18.1 µM (active) in [4]; 35.5 µM (active) in experiment [5]; 24.5 µM (active) in [7]. In addition, the AC50 in experiment [8] was 86.3 µM (active); in experiment [12] it was 19.9 µM (active); in experiment [14], 25.3 µM (active). In addition, the molecule was classed as inactive in [6], in experiment [9], in experiment [10], in [11], in experiment [13] and in experiment [15].

Turning to `CNC(=O)Oc1cccc2ccccc12`, the outcome in experiment [1], in experiment [2], in experiment [4], in [5], in experiment [6] and in experiment [7] was inactive. In addition, the molecule was called inactive in experiment [8], in experiment [9], in experiment [10], in experiment [11], in experiment [12] and in experiment [16]. Besides, the molecule was called inactive in experiment [14] and in experiment [15]. Moreover, the AC50 in experiment [3] is 37.9 µM (active); in experiment [13], 50 µM (active).

As to `COc1cc(OC)nc(NC(=O)NS(=O)(=O)c2ncccc2OCC(F)(F)F)n1`, the result in [1], in experiment [2], in [17], in [4], in experiment [5] and in experiment [6] was inactive. Moreover, the call in experiment [7], in [8], in experiment [9], in [10], in experiment [11] and in experiment [12] was inactive. Moreover, the result in experiment [13], in experiment [14] and in experiment [15] was inactive. Besides, in experiment [3], the AC50 was 63 µM (active).

`Nc1c(Cl)c(Cl)nc(C(=O)O)c1Cl`: the result in [2], in experiment [17], in [4], in experiment [5], in experiment [6] and in [7] was inactive. Moreover, the call in experiment [8], in experiment [9], in experiment [10], in experiment [11], in experiment [12] and in experiment [13] was inactive. Further, the call in [14] and in experiment [15] was inactive. In addition, the half-maximal activity concentration (AC50) in experiment [3] was 69.5 µM (active).

As a reminder, the AC50 is the concentration at which the activity in the assay is half-maximal.
